# Results: PubChem BioAssay
# A number with no mark means an inactive call. For some assays here: Entries with a potency or affinity are not part of this list. Calls of active or inactive are those of the source. Unless noted, the rule behind the calls is not given here.
# Experiments:
# [1] = antimalarial activity against Dd2 strain (AID 2302;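 active = growth inhibition above 50% at the single 2 µM test dose, taken to imply half-maximal potency below 2 µM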;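 note: 0% = DMSO untreated growth and 100% = chloroquine plus artemisinin killed control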); details: P. falciparum Dd2 in RBCs, LDH growth readout, 72 h; at 2 µM; hits give high values
# [2] = human hepatoma cell viability loss – ATP luminescence, cytotoxicity control for P. falciparum antimalarial project, primary screen (AID 2303;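 active = inhibition above 50%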;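 note: 0% = DMSO wells and 100% = digitonin-killed cells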); details: HepG2 viability, 24-48 h, at 10 µM, hits give high values
# [3] = biological target: L-lactate dehydrogenase (Plasmodium falciparum (isolate CDC / Honduras)) (UniProt Q27743); assay: PfLDH activity inhibition – cell lysate, 3D7 strain, counter-screen for P. falciparum growth inhibition project (AID 2304);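 note: 0% = vehicle and 100% = reference inhibitor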; details: P. falciparum 3D7 crude extract, LDH APAD/NBT absorbance; at 2 µM; hits give high values
# Sequence of L-lactate dehydrogenase (Plasmodium falciparum (isolate CDC / Honduras)) (Q27743 whole entry, looked up): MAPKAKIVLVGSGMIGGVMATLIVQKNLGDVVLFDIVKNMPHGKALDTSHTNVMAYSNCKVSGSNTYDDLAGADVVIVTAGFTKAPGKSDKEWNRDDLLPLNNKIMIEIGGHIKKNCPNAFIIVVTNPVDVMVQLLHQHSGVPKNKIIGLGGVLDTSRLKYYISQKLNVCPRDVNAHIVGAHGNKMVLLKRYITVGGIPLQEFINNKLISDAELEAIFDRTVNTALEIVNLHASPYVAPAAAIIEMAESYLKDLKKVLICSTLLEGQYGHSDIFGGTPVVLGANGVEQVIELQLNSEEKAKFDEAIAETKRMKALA
# [4] = inhibition of 3D7 malaria parasite growth – strain 3D7 (AID 2306);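 note: 0% = DMSO wells and 100% = chloroquine plus artemisinin control wells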; details: P. falciparum 3D7 erythrocytic growth, LDH absorbance, 72 h; at 2 µM; hits give high values
# [5] = biological target: Calcium-dependent protein kinase 1 (Plasmodium falciparum (isolate 3D7)) (UniProt P62344); assay: PfCDPK1 kinase inhibitors, biochemical, TCAMS library (AID 1159585; cut-off not given, nearly all actives have IC50 up to about 0.98 µM;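 note: inhibitors leave more ATP so luminescence rises with inhibition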); details: recombinant PfCDPK1, Kinase-Glo ATP depletion luminescence
# Sequence of Calcium-dependent protein kinase 1 (Plasmodium falciparum (isolate 3D7)) (P62344 whole entry, looked up): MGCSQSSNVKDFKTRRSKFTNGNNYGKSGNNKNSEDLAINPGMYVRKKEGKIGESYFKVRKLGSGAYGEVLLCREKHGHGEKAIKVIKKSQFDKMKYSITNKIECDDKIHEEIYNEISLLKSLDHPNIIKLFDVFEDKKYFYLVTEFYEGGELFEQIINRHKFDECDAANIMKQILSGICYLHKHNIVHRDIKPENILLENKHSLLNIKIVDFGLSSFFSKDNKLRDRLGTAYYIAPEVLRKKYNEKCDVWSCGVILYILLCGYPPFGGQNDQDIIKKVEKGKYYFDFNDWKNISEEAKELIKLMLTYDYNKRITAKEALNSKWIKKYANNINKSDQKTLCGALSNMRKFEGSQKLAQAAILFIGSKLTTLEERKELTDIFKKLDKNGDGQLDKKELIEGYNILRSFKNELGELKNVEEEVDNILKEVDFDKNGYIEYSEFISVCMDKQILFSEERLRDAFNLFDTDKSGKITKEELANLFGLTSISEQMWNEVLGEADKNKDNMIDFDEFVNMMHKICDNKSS
# [6] = biological target: Plasmodium falciparum protein kinase 6 (PK6, PF3D7_1337100) (UniProt Q8IDW1); assay: PfPK6 kinase inhibitors, biochemical, TCAMS library (AID 1159586); details: recombinant PfPK6, Kinase-Glo ATP depletion luminescence
# Sequence of Plasmodium falciparum protein kinase 6 (PK6, PF3D7_1337100) (Q8IDW1 1-305): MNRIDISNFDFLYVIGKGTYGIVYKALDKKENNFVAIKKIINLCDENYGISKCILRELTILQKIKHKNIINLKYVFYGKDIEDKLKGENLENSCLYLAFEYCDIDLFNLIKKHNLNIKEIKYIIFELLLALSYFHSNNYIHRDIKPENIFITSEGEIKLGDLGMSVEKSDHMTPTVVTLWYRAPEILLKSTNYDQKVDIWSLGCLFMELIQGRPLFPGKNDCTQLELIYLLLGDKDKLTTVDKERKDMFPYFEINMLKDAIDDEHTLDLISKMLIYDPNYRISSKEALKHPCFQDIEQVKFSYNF
# [7] = biological target: Protein kinase 7 (PK7), Plasmodium falciparum 3D7 (PF3D7_0213400) (UniProt Q7YTF7); assay: inhibition of Plasmodium PK7 catalytic activity – biochemical, TCAMS antimalarial set, Kinase-Glo luminescence (AID 1159587); details: recombinant PfPK7, Kinase-Glo ATP depletion luminescence
# Sequence of Protein kinase 7 (PK7), Plasmodium falciparum 3D7 (PF3D7_0213400) (Q7YTF7 1-343): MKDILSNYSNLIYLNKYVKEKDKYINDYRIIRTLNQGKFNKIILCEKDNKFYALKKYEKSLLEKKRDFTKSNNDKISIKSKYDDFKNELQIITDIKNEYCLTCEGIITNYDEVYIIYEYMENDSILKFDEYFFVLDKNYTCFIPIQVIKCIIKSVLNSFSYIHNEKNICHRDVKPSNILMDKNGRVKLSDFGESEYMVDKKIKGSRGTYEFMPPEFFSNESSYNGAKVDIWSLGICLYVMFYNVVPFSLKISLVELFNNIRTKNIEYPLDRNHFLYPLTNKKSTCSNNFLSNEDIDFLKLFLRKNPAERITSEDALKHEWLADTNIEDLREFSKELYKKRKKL
# [8] = biological target: Calcium-dependent protein kinase 4 (Plasmodium falciparum (isolate 3D7)) (UniProt Q8IBS5); assay: PfCDPK4 kinase inhibitors, biochemical, TCAMS library (AID 1159588; cut-off not given, nearly all actives have IC50 up to about 0.91 µM); details: recombinant PfCDPK4, Kinase-Glo ATP depletion luminescence
# Sequence of Calcium-dependent protein kinase 4 (Plasmodium falciparum (isolate 3D7)) (Q8IBS5 whole entry, looked up): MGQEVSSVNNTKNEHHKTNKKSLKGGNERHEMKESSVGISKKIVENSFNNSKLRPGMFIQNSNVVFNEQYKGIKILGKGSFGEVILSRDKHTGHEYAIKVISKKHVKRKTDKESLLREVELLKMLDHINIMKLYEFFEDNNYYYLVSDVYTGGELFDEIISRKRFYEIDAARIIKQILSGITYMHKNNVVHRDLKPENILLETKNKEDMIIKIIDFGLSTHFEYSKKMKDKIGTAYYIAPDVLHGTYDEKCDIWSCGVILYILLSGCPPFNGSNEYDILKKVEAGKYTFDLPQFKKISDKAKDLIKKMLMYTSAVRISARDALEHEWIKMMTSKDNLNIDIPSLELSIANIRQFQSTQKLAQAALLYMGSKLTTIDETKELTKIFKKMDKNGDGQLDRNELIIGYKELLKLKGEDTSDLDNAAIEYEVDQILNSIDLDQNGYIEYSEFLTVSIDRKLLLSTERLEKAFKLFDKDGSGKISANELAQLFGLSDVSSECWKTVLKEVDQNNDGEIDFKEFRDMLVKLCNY
Structure (SMILES),growth inhibition [1],inhibition [2],inhibition [3] [%],growth inhibition [4],outcome [5],outcome [6],outcome [7],outcome [8]
COc1cccc(NC(=O)[C@H](C)n2c(=O)[nH]c3ccccc3c2=O)c1,92% (active),8%,-3,100% (active),inactive,inactive,inactive,inactive
COC(=O)c1cccc(CNCc2cccc(-c3cccc(-c4nc5ccc(C(F)(F)F)cc5[nH]4)c3)c2)c1,69% (active),7%,6,102% (active),inactive,inactive,inactive,inactive
O=C(Nc1ccc(OC2CCN(Cc3ccsc3)CC2)c(Cl)c1)c1ccc(F)cc1,83% (active),31%,0,98% (active),inactive,inactive,inactive,inactive
Nc1c2c(nc3cc(NC(=O)c4ccc([N+](=O)[O-])cc4)ccc13)CCCC2,58% (active),11%,-2,100% (active),inactive,inactive,inactive,inactive
CC(C)(C)c1ccc(O)c(CNC2CCCCC2)c1,98% (active),5%,-2,100% (active),inactive,inactive,inactive,inactive
CC1CN(c2ccc(NC(=O)c3cccs3)cc2)CCN1Cc1cccc(F)c1 (stereo not given),96% (active),5%,0,96% (active),inactive,inactive,inactive,inactive
CCCN1CCc2c(sc3nc(SCC(=O)Nc4ccc(C)cc4)n(-c4ccc(C)cc4)c(=O)c23)C1,71% (active),0%,-5,92% (active),inactive,inactive,inactive,inactive
Cc1cc(NC(=O)Nc2ccc(C#N)cc2)c2ccccc2n1,49%,88% (active),-2,100% (active),inactive,inactive,inactive,inactive
O=C(NCCCN1CCN(c2cccc(Cl)c2)CC1)c1ccc(-c2nc3cc(Cl)c(Cl)cc3[nH]2)c(F)c1,72% (active),3%,2,101% (active),inactive,inactive,inactive,inactive
Cc1ccccc1C1CCN(C2CCC(NC(=O)/C=C/c3cc(F)ccc3F)CC2)CC1 (stereo not given),36%,47%,-2,85% (active),inactive,inactive,inactive,inactive
CCCCCCN=C(N)c1ccc2nc(-c3ccc(O)cc3)[nH]c2c1,99% (active),-3%,1,100% (active),inactive,inactive,inactive,inactive
CCCCCc1cc(OCCN(C)C)cc2c1C(=O)CC(C)(C)O2,-2%,5%,6,98% (active),inactive,inactive,inactive,inactive
CC(C)NCc1ccc(-c2cccc(NC(=O)c3cccc(C#N)c3)c2)cc1,78% (active),9%,-6,100% (active),inactive,inactive,inactive,inactive
COc1ccc(Cc2cccc(C(C(=O)NCc3cc(Cl)cc(Cl)c3)N3CCN(C)CC3)c2)cc1 (stereo not given),24%,8%,-9,101% (active),inactive,inactive,inactive,inactive
Fc1cccc(COc2ccc(Nc3ncnc4sc(C#Cc5ncc[nH]5)cc34)cc2Cl)c1,95% (active),55% (active),-3,100% (active),inactive,inactive,inactive,inactive
COc1cc(C2CCCCC2)c(OC)cc1CC1c2cc(O)c(Cl)cc2CCN1C (stereo not given),100% (active),12%,4,100% (active),inactive,inactive,inactive,inactive
COc1cc(F)c2nccc([C@@H](O)CN3CCC(NCc4ccc5c(n4)NC(=O)CS5)CC3)c2c1,25%,23%,-4,103% (active),inactive,inactive,inactive,inactive
O=c1cc(NCCCCNCc2ccc(Br)c(Br)c2)[nH]c2ccccc12,14%,13%,2,98% (active),inactive,inactive,inactive,inactive
COc1cc(NC(=O)c2c(-c3c(Cl)cccc3Cl)noc2C)c(OC)cc1Cl,67% (active),4%,0,85% (active),inactive,inactive,inactive,inactive
CS(=O)(=O)c1cccc(-c2cnc(N)c3cc(-c4ccc5c(c4)OCO5)ccc23)c1,23%,37%,1,91% (active),inactive,inactive,inactive,inactive

Structure (SMILES),growth inhibition [1],inhibition [2],inhibition [3] [%],growth inhibition [4],outcome [5],outcome [6],outcome [7],outcome [8]
CN(C)c1ccc(CN2CCC(CNC(=O)c3cc(-c4ccccc4F)cs3)C2)cc1 (stereo not given),33%,35%,2,101% (active),inactive,inactive,inactive,inactive
COc1cc2nc(NCCn3cccn3)nc(NCCc3ccccc3)c2cc1OC,100% (active),12%,-3,102% (active),inactive,inactive,inactive,inactive
COc1ccc(-c2ccc(CNC(=O)c3ccc(C#N)cc3)c(F)c2)cc1CN1CCCN(C)CC1,1%,6%,-10,90% (active),inactive,inactive,inactive,inactive
O=C(NCc1cccnc1)C(c1cc2ccccc2o1)N1CCN(C(c2ccccc2)c2ccccc2)CC1 (stereo not given),81% (active),12%,6,95% (active),inactive,inactive,inactive,inactive
O=S(=O)(c1cccc(Cl)c1F)N(CCC(O)(C(F)(F)F)C(F)(F)F)Cc1cccc(O)c1,86% (active),-5%,0,100% (active),inactive,inactive,inactive,inactive
O=C(Nc1ccc([N+](=O)[O-])cc1)c1nn(-c2ccccc2)cc1N=Cc1cccc(O)c1,37%,10%,-5,98% (active),inactive,inactive,inactive,inactive
OCc1c(Cl)cc(Cl)cc1CNCCCNc1nc2ccccc2[nH]1,2%,-6%,-2,102% (active),inactive,inactive,inactive,inactive
COc1ccccc1NC(=O)Nc1ccc(-c2ccc(-c3nc4c(C)cccc4[nH]3)s2)cc1,99% (active),71% (active),0,100% (active),inactive,inactive,inactive,inactive
CC(C)C[C@@H](/C=N/N1CCOC1=O)NC(=O)[C@H](CC(C)C)NC(=O)c1ccc(F)cc1,72% (active),1%,-4,85% (active),inactive,inactive,inactive,inactive
CC1CCCCN1Cc1cccc(-c2c[nH]c3nc(NC4CCCC4)ncc23)c1 (stereo not given),14%,-1%,-2,93% (active),inactive,inactive,inactive,inactive
CN1CCN(c2ccnc3ccc(NC(=O)Nc4cccc5c(-c6ccncc6)cccc45)cc23)CC1,100% (active),7%,1,100% (active),inactive,inactive,inactive,inactive
COc1cc(NCCCNCc2cn(S(=O)(=O)c3ccccc3)c3ccccc23)nc2ccccc12,77% (active),36%,4,101% (active),inactive,inactive,inactive,inactive
Cc1ccc2c(NN=CC=Cc3ccccc3)cc(C)nc2c1,13%,3%,6,92% (active),inactive,inactive,inactive,inactive
COc1cccc2c(NN=Cc3ccc(Cl)cc3)ccnc12,39%,26%,5,99% (active),inactive,inactive,inactive,inactive
CCOc1ccccc1C(=O)N1CCc2cc3nccc(N4CCN5CCC[C@H]5C4)c3cc21,58% (active),4%,-8,100% (active),inactive,inactive,inactive,inactive
CC(C)CNC(=O)c1cncc(-c2ccc(CN3CCC(N4CCCC4)CC3)cc2)c1,42%,25%,2,100% (active),inactive,inactive,inactive,inactive
Cc1ccc(NC(=O)N2CCCN(CCCCCNC(=O)/C=C/c3ccc(Cl)c(Cl)c3)CC2)cc1C,4%,62% (active),1,101% (active),inactive,inactive,inactive,inactive
CN(CCC(CCN1CCC(c2c[nH]c3ccccc23)CC1)c1ccccc1)C(=O)Nc1ccc(Cl)c(Cl)c1 (stereo not given),21%,50% (active),3,91% (active),inactive,inactive,inactive,inactive
COc1ccc(CNc2nc(NCCc3ccccc3)c3cc(OC)c(OC)cc3n2)cc1OC,101% (active),48%,3,100% (active),inactive,inactive,inactive,inactive
Cc1cnc(-c2ccc(NC(=O)N3CCc4cc5nccc(N6CCN7CCC[C@H]7C6)c5cc43)c3ccccc23)o1,45%,12%,-1,100% (active),inactive,inactive,inactive,inactive
